# Records with an inconclusive call do not appear. Entries that show only a call come without a potency. The source made the active and inactive calls. Calls follow the shape of the dose curve; as a rule, active = well fitted inhibition curve with a large enough effect; inconclusive = small, poorly fitted or top-dose-only effect; inactive = flat fitted curve, though single readings scatter.
# Biological target: Luciferin 4-monooxygenase (Photuris pensylvanica) (UniProt Q27757)
# Assay: Secondary Assay for Luciferase (Kinase-Glo TM) Inhibition Counterscreen
# Conditions: Kinase-Glo luciferase enzyme, luminescence; series mostly up to 58.1 µM
# Procedure, shortened: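 Kinase-Glo firefly-type luciferase with 10 uM ATP in 50 mM imidazole pH 7.2, 50 mM KCl, 7 mM MgCl2, 0.01% Tween 20, 0.05% BSA. Luminescence read after 8 min at ambient temperature, normalized to DMSO and 40 uM SIB 1757, then Hill-fitted.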
# Potency is read from the fitted curve at half-maximal effect.
row,SMILES,Potency
1,Cc1nc(-c2ccc(S(=O)(=O)Nc3ccc(C)c(C)c3)s2)cs1,inactive
2,c1c2c(cc3sc(N4CCCCC4)nc13)OCO2,10.3 µM (active)
3,Cc1ccc(NS(=O)(=O)c2cc3c(cc2/C=C/c2ccccc2)NC(=O)CO3)cc1C,inactive
4,O=C(/C=C/Nc1ccccc1Br)c1ccccn1,13 µM (active)
5,CN(C)c1ccc(N=Nc2nc3ccccc3n2C)cc1,9.19 µM (active)
6,Cc1cc2c(s1)c1cnn(Cc3ccccc3F)c(=O)c1n2C,inactive
7,O=C1CCc2cc(S(=O)(=O)Nc3cccnc3)ccc2N1,inactive
8,O=C(COC(=O)CCC(=O)c1ccc(F)cc1)Nc1ccc(F)cc1F,inactive
9,O=C1c2ccccc2C(=O)N1c1ccccn1,inactive
10,N/C(=N\OC(=O)c1ccccc1)c1ccccn1,4.61 µM (active)
11,COc1cc(N2C(=O)c3ccccc3C2=O)c2ncccc2c1,inactive
12,CC(C)(C)NC(=O)C(c1ccncc1)N(C(=O)Cn1nnc(-c2ccc(F)cc2)n1)c1ccccc1 (centres undefined),inactive
13,COc1ccccc1OC1=NS(=O)(=O)c2ccccc21,inactive
14,O=c1[nH]c2ccccc2n2c(-c3ccccc3)nnc12,inactive
15,COc1ccc(N=Nc2n(C)c3ccccc3[n+]2C)cc1,10.3 µM (active)
16,COc1ccc(-c2cn3ccc(C)cc3n2)cc1,8.19 µM (active)
17,Cc1cc(C)c2c(=O)n(CC(=O)Nc3cccc(Cl)c3C)sc2n1,inactive
18,CC[n+]1c(C)sc2sc3ccccc3c21,inactive
19,COc1cc(Cl)c(C)cc1NC(=O)COC(=O)c1cc[n+]([O-])cc1,inactive
